Bioassay records deposited in PubChem by National Center for Advancing Translational Sciences (NCATS).
Shown are actives, neighbours in structure and some others; about 11% of the full set was active somewhere.
G9a inh – qHTS Assay for Inhibitors of Histone Lysine Methyltransferase G9a; G9a H3K9 monomethylation, AlphaScreen, 2 h; Potency, µM (highest dose often 102 µM), most hits filed as inhibitors; 8.8% of 350,000 active; AID 504332, 2011; also: nearly all actives have a fitted effect of over 75% in size
Target sequence (Q96KQ7 913-1193 limits assumed): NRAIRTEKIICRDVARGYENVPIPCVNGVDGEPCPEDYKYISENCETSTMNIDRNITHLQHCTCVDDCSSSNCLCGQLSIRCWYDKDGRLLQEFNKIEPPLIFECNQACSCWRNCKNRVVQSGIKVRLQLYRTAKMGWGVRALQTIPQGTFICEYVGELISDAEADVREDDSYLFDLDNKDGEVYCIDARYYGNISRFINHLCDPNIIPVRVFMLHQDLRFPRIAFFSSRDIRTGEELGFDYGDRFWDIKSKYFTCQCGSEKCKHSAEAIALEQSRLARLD
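Readings reflect AlphaScreen signal from monomethyl-H3K9 antibody detection. HMT at 20 nM; substrate b-H3K9 500 nM; cofactor SAM 20 uM; 2 h RT reaction; compounds tested as titrations in qHTS with 15 min preincubation.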
Tau fluor counter – Counterscreen qHTS for Inhibitors of Tau Fibril Formation, Fluorescence Polarization; tau K18 P301L Alexa594 fluorescence, heparin fibrillization; Potency, µM (highest dose often 57.7 µM); 0.93% of 280,000 active; also: nearly all actives have a fitted effect of over 55% in size
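Human tau K18 P301L (15 uM unlabeled, 0.24 uM Alexa 594-labeled) in 100 mM sodium acetate pH 7 with 20 uM heparin, 6 hr at 37 C. ThT 30 uM added, 1 hr ambient; Alexa 594 FP and total fluorescence read at 555/632 nm.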
Tau ThT inhib – qHTS for Inhibitors of Tau Fibril Formation, Thioflavin T Binding; Microtubule-associated protein tau (Homo sapiens), P10636; Potency, µM (series often up to 57.4 µM), most hits filed as inhibitors; recombinant tau K18 P301L, heparin-induced fibrillization, ThT fluorescence; 2.1% of 270,000 active; also: nearly all actives have a fitted effect of over 55% in size
Target sequence (P10636 561-689 P618L limits assumed): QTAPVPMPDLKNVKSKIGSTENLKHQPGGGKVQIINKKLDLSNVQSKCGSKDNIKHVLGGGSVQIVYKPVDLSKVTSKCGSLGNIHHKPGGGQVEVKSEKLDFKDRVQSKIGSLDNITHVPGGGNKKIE
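Using a mix of unlabeled (15 uM) and Alexa 594-labeled (0.24 uM) tau K18 P301L, heparin-triggered fibrillization over 6 hr at 37 C was scored by ThT fluorescence.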
FBPA coupling cs – qHTS Assay for Inhibitors of Fructose-1,6-bisphosphate Aldolase from Giardia Lamblia: Coupling assay counterscreen; coupling enzyme system counterscreen, AmpLite Red fluorescence; activity change, negative = inhibition, % at 58.2 µM, hits read low; 0.67% of 290,000 active; AID 2472, 2010; in the data active = activity change below about -30%
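Coupling enzymes only (glyceraldehyde-3-phosphate) + compound, at 57.5 uM final, 10 min RT; add substrate/coupling/AmpLite Red mix, 20 min RT; fluorescence ex 525/em 598 nm. Actives flag coupling-system interference.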
Tau fibril FP – qHTS for Inhibitors of Tau Fibril Formation, Fluorescence Polarization; AID 1468, 2008; Potency, µM (titrated, usually from 57.7 µM), actives largely listed as inhibitors; K18 P301L tau heparin fibrillization, Alexa594 FP, 6 h; 0.39% of 280,000 active; also: nearly all actives have a fitted effect of over 55% in size
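Read-out: fluorescence polarization of Alexa 594-labeled tau (0.24 uM), 555 nm excitation, 632 nm emission. Mixtures held 15 uM unlabeled K18 P301L, compound and 20 uM heparin, pH 7 acetate buffer, incubated 6 hr at 37 C.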
Sfp PPTase inh – qHTS Assay for Inhibitors of Bacillus subtilis Sfp phosphopantetheinyl transferase (PPTase); 3.5% of 310,000 active; Biochemical Sfp PPTase activity, qHTS; Potency, µM, actives largely listed as inhibitors; 4'-phosphopantetheinyl transferase ffp (Bacillus subtilis), Q9F4F7;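 also: the enzyme is Sfp with the accession as filed and its product quenches rhodamine fluorescence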
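Buffer: 50 mM Hepes-Na pH 7.6, 10 mM MgCl2, 0.01% Nonidet P-40, 0.01% BSA. Enzyme 15 nM, pre-exposed to compound 15 min; substrates then added and fluorescence change tracked over 30 min.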
Of the large screens only hits and unclear results are named; the others gave an inactive call; [ ] = dose if it differs, or a comment. Unless noted, calls follow the shape of the dose curve; as a rule, active = well fitted curve in the direction sought with a large enough effect; inconclusive = small, poorly fitted or top-dose-only effect, or another doubt; inactive = no such curve, though single readings can be large; an effect the other way counts as inactive or inconclusive.

Cc1ccc2nc(-c3c[nH]c4ccccc34)c(Nc3ccc(F)cc3)n2c1	G9a inh inconclusive, Tau fluor counter 5µM[quencher], Tau fibril FP inconclusive (no result: FBPA coupling cs, Sfp PPTase inh)
COC(=O)c1ccc2c(c1)C(C)(C)C(/C=C/c1ccccc1O)=[N+]2C	G9a inh inconclusive, Tau fluor counter 25µM[fluorescent], Tau ThT inhib 10µM, Tau fibril FP inconclusive, Sfp PPTase inh 11µM
CCc1nc2sc3c(=O)[nH]cnc3c2c2c1CSC(C)(C)C2	G9a inh 2.2µM, Sfp PPTase inh 45µM
COc1ccc(NC(=O)CSc2n[nH]c(CNc3cccc(C)c3)n2)cc1	G9a inh inconclusive (no result: Tau fluor counter, Tau ThT inhib, Tau fibril FP)
CCOC(=O)c1c(C)noc1-c1ccco1	none
O=C(Nc1cc2c(cc1C(=O)c1cccc(Br)c1)OCCO2)c1ccccc1F	Tau fluor counter inconclusive, Tau fibril FP inconclusive (no result: FBPA coupling cs, Sfp PPTase inh)
COc1ccc(N2CCN(C(=O)c3[nH]c4ccc(OC)cc4c3C)CC2)cc1	G9a inh 40µM (no result: Tau fluor counter, Tau ThT inhib, Tau fibril FP)
Cc1nn2c(=O)cc(COC(=O)c3cccc(NC(=O)c4cccs4)c3)nc2s1	none (no result: FBPA coupling cs, Sfp PPTase inh)
CN(C(=O)CC1C(=O)NCCN1Cc1ccc(F)c(F)c1)C1CCCCC1 (stereo not given)	G9a inh 45µM (no result: Tau fluor counter, Tau ThT inhib, FBPA coupling cs, Tau fibril FP)
Cc1cccc(C)c1OCC(N)C(C)C (stereo not given)	G9a inh 3.8µM (no result: FBPA coupling cs, Sfp PPTase inh)
CCSc1nnc(SCC(=O)N2CCN(C(=O)c3ccco3)CC2)s1	none (no result: Tau fluor counter, Tau ThT inhib, FBPA coupling cs, Tau fibril FP)
Cc1ccc(C)c(N2CCN(S(=O)(=O)c3ccc(-c4cc(C(F)(F)F)on4)s3)CC2)c1	none (no result: FBPA coupling cs, Sfp PPTase inh)
Oc1ccc(-c2nc3ncccn3c2Nc2ccc3c(c2)OCCO3)cc1	Tau fluor counter 25µM[quencher], Tau ThT inhib inconclusive
c1ccc(-c2cncnc2)cc1	none (no result: Tau fluor counter, Tau ThT inhib, FBPA coupling cs, Tau fibril FP, Sfp PPTase inh)
Cn1c(=O)c2c(nc(N/N=C/c3cccnc3)n2Cc2ccccc2)n(C)c1=O	G9a inh inconclusive
O=S(=O)(Nc1cc(Sc2cccc3cccnc23)c(O)c2ccccc12)c1ccccc1	G9a inh 1.58µM, Tau fluor counter 15.8µM[quencher], Tau ThT inhib 15.8µM, FBPA coupling cs -54.9, Tau fibril FP inconclusive, Sfp PPTase inh 10µM
COc1ccc(CNC(=O)C/C(C)=N/NC(=O)COc2ccc(Br)cc2)cc1	Tau ThT inhib inconclusive
Nc1nc(NC(=O)c2cccnc2)nn1-c1ccccc1	G9a inh 14µM
COc1ccc(C2=C(C)C(N3CCC(C(=O)Nc4ccc(F)cc4C)CC3)=NS2(=O)=O)cc1	none (no result: FBPA coupling cs, Sfp PPTase inh)
O=C(c1cc(COc2ccc3c(c2)CCCC3)on1)N1CCCC1	G9a inh inconclusive (no result: Tau fluor counter, Tau ThT inhib, FBPA coupling cs, Tau fibril FP)
CCN1CCN(C(c2ccccc2Cl)c2sc3nc(-c4ccco4)nn3c2O)CC1 (stereo not given)	none (no result: FBPA coupling cs, Sfp PPTase inh)
CNC(=O)c1ccccc1Sc1cccc2cccc(C(=O)O)c12	none (no result: Tau fluor counter, Tau ThT inhib, Tau fibril FP)
Cc1[nH]c2ccccc2c1C(=O)C(=O)N1CCN(C(=O)c2ccco2)CC1	none
COc1ccc(-c2nn(-c3ccccc3)cc2/C=C2/SC(=S)N(CCC(=O)O)C2=O)c(C)c1	G9a inh 40µM (no result: Tau fluor counter, Tau ThT inhib, Tau fibril FP)
CN(C)c1cccc(NC(=O)c2cccc3ccccc23)c1	G9a inh 32µM (no result: Tau fluor counter, Tau ThT inhib, Tau fibril FP)
COc1ccccc1CCNC(=O)Cc1c(C)c2cc3c(C(C)(C)C)coc3c(C)c2oc1=O	none (no result: FBPA coupling cs, Sfp PPTase inh)
CCC(C)NC(=O)c1nn(-c2ccc(C)cc2)c(=O)n(C)c1=O (stereo not given)	none (no result: FBPA coupling cs, Sfp PPTase inh)
COc1ccc(Cl)cc1S(=O)(=O)Nc1cccc(-c2ccc(N3CCOCC3)nn2)c1	none (no result: FBPA coupling cs, Sfp PPTase inh)
COc1cc2c(cc1OC)CN(c1nc(CN3CCOCC3)nc3sc4c(c13)CCCC4)CC2	G9a inh 44.7µM, Tau ThT inhib inconclusive
O=C(NCCN1CCOCC1)c1ccc2c(c1)N(Cc1c(F)cccc1Cl)C(=O)c1ccccc1S2	G9a inh inconclusive
CCN(C(=O)COC(=O)CCn1c(C)csc1=O)c1c(N)n(Cc2ccccc2)c(=O)[nH]c1=O	none (no result: Tau fluor counter, Tau ThT inhib, FBPA coupling cs, Tau fibril FP, Sfp PPTase inh)
CCn1nc(C)c(/C=C2\CCCC3=C2OC(N)=C(C#N)C3c2c(C)nn(CC)c2C)c1C (stereo not given)	G9a inh 50µM, Tau ThT inhib inconclusive
O=C(Nc1nnc(-c2ccccc2)o1)c1cccc(N2C(=O)CCC2=O)c1	G9a inh inconclusive
